Shown are actives, neighbours in structure and some others; about 1.7% of the full set was active somewhere.
HEK293 tox = cytotoxicity counter-screen for GLP-1 receptor inverse agonists | Potency, µM (titrated, usually from 38.3 µM), most hits filed as inhibitors | HEK293 cAMP-luciferase reporter cells, luminescence, 24 h | AID 624418 | 410,000 compounds, 0.13% hits;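 note: loss of luciferase light is scored as toxicity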
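Step one: seed cells (200 cells/uL, DMEM with 10% Nu serum, 1% pen-strep). Step two: 12-hour incubation at 37 deg C. Step three: pin 23 nL compound, incubate 24 hr. Step four: add luciferase reagent, read luminescence 12 min later.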
PTHR1 ag = activates the human parathyroid hormone receptor PTHR1; Q03431; HEK293 GP2 PTHR1 cells, GloSensor cAMP luminescence, 1 h; Potency, µM (doses to about 115 µM), usual class: activators; 410,000 compounds, 0.075% hits; note: nearly all actives have a fitted effect of over 55% in size
Target sequence (Q03431 whole entry, looked up): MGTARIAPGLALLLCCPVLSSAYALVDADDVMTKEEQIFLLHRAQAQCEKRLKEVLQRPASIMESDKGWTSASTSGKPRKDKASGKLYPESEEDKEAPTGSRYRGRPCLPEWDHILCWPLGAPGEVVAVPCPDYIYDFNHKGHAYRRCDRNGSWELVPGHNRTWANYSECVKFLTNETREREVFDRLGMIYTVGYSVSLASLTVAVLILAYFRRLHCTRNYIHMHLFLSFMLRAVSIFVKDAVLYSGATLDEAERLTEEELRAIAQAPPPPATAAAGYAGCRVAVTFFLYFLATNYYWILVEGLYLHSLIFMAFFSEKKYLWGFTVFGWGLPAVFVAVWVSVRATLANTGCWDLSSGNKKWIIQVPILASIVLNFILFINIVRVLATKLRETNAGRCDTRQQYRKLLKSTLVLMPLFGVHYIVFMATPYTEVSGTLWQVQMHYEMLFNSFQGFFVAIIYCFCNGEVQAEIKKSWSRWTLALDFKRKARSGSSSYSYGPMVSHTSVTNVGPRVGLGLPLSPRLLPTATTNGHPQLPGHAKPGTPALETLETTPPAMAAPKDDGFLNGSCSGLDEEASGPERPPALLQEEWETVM
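HEK-293-derived GP2 cells expressing PTHR1 and a GloSensor cAMP reporter, 3,000/well, plated overnight, given luciferin plus IBMX (each 0.5 mM as added) for 1 h at 37 °C, then compound for 1 h at 37 °C. Luminescence was read after 15 min at room temperature.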
GLP1R inv ag = GLP-1 receptor (human) inverse agonism | 410,000 compounds, 1.6% hits | P43220 | HEK293 GLP-1R CRE-luciferase, luminescence, 24 h; GLP-1R form is constitutively active | Potency, µM (doses to about 38.3 µM), most hits filed as inhibitors; note: nearly all actives have a fitted effect of over 55% in size
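Readout was luciferase luminescence, measured 12 min after detection reagent at room temperature. Beforehand, GLP-1R reporter HEK293 cells had sat 12 h, then received compounds for 24 hr at 37 deg C.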
GLP-1R agonist = GLP-1 receptor (human) agonism | P43220 | HEK293 GLP-1R CRE-luciferase, luminescence, 4-6 h; cells express a hypersensitive GLP-1R form | Potency, µM (highest dose often 45.6 µM), most hits filed as activators | 380,000 compounds, 0.007% hits
Of the large screens only hits and unclear results are named; the others gave an inactive call. Calls come from the whole dose curve; as a rule, active = well fitted curve in the direction sought with a large enough effect; inconclusive = small, poorly fitted or top-dose-only effect, or another doubt; inactive = no such curve, though single readings can be large; an effect the other way counts as inactive or inconclusive.

COc1ccc(C2(O)CCN(CC(=O)Nc3nc(-c4ccccc4)cs3)CC2)cc1	GLP1R inv ag 7.08µM
Cc1ccc(C)c(CN2C(=O)c3ccccc3S(=O)c3ccc(C(=O)N4CCN(c5ccccn5)CC4)cc32)c1 (configuration not stated)	GLP1R inv ag 2.24µM
Cc1cccc(C2=NN(c3ccc(Br)cc3)[C@@H](C(=O)N3CCOC3=O)[C@@H]2c2ccc(Cl)cc2)c1	GLP1R inv ag inconclusive
CC1CCc2c(cc(-c3ccccc3)n2-c2ccc(C(=O)NC(C)C)cc2)C1 (configuration not stated)	GLP1R inv ag 6.31µM (no result: GLP-1R agonist)
CC1CCCN(CC(O)COCC2COc3ccccc3O2)C1 (configuration not stated)	none
Cc1cn2c(=O)cc(COC(=O)c3cccc(NC(=O)c4ccccc4Cl)c3)nc2s1	none (no result: GLP-1R agonist)
Cc1ccc(C(=O)Nc2cccc(C(F)(F)F)c2)cc1NC(=O)c1c[nH]c2cc(C(F)(F)F)ccc2c1=O	none
N/C(Cc1ccc(Cl)cc1)=N\OC(=O)c1ccccc1	HEK293 tox inconclusive, PTHR1 ag inconclusive, GLP1R inv ag inconclusive
COc1ccc(C(C(=O)NC2CCCC2)N(C(=O)c2ccoc2C)c2ccc(C)c(C)c2)cc1 (configuration not stated)	GLP1R inv ag 10µM
CCOc1ccc(C2CC(=O)Nc3c2c(=O)nc(SCc2ccccc2C)n3C)cc1OC (configuration not stated)	none (no result: GLP-1R agonist)
COC(=O)CC1(C(=O)OC)Oc2ccc(Br)cc2C(=O)N1c1cccc(Cl)c1Cl (configuration not stated)	HEK293 tox inconclusive, GLP1R inv ag inconclusive
CC(C)NC(C(=O)Nc1cc(Cl)cc(Cl)c1)c1ccccc1 (configuration not stated)	GLP1R inv ag 7.9µM
c1ccc2c(c1)CCN(c1nc3cc4c(cc3s1)OCCO4)C2	GLP1R inv ag 7.1µM
CN(C)Cc1c(-c2ccc(Cl)cc2)nc2ccccn12	none
CCCCC[C@H]1CN(Cc2ccccc2)C(=O)[C@@H]1CC(=O)NCc1ccccc1	GLP1R inv ag 10µM
Cc1cc(C)cc(CN2CCC(Oc3ccc(C(=O)N4CCCC4)cc3)CC2)c1	PTHR1 ag inconclusive, GLP1R inv ag 10µM
COc1cc(/C=N/Nc2nc(C)cc(C)n2)ccc1OC(=O)c1ccco1	none
Cc1ccc(Cn2c(=O)n(Cc3ccc(Cl)cc3)c(=O)c3cccnc32)cc1	none (no result: GLP-1R agonist)
O=C(CN1c2ccccc2Sc2ccccc21)N/N=C/c1ccc(Cl)cc1Cl	none
Cc1ccc(OCCCNCCO)c(Br)c1	HEK293 tox inconclusive, GLP1R inv ag 4µM
Cc1ccc(O)c(-c2cc(-c3cccc(Br)c3)n[nH]2)c1	GLP1R inv ag 10µM
Cc1c(N=C2SCC(=O)N2/N=C\c2ccc(Br)cc2)c(=O)n(-c2ccccc2)n1C	GLP1R inv ag 8.91µM
O=C(c1cc(C2CC2)nn1-c1ccccc1)N1CCN(Cc2ccccc2F)CC1	GLP1R inv ag 8.91µM
CCc1cccc(CC)c1-n1c(SCC(=O)N2CCCc3ccccc32)nc(O)cc1=O	GLP1R inv ag 10µM
Nc1c(Cl)ncnc1N/N=C/c1ccccn1	GLP1R inv ag inconclusive
CC(NC(=O)c1cc(S(=O)(=O)N(C)C)ccc1Cl)c1ccc(-n2ccnc2)cc1 (configuration not stated)	none
O=C(N/N=C/c1cn(-c2ccccc2)nc1-c1cccs1)c1ccccc1F	HEK293 tox inconclusive
COc1ccc(CNC(=O)Cn2c(=O)nc(-c3ccccc3)c3ccccc32)cc1OC	GLP1R inv ag inconclusive (no result: GLP-1R agonist)
CCCc1ccc(OCC(=O)Nc2sc(C(=O)OCC)c(C)c2C(=O)OCC)cc1	none (no result: GLP-1R agonist)
CNc1ccc(Cl)nn1	none
N#CC(c1ccc(Cl)cc1)c1ccc2c(C(F)(F)F)cc(C(F)(F)F)nc2n1 (configuration not stated)	HEK293 tox 7.94µM, GLP1R inv ag 7.08µM
Cc1cccc(N(CC(O)Cn2c3ccccc3c3ccccc32)S(=O)(=O)c2ccc(F)cc2)c1 (configuration not stated)	HEK293 tox inconclusive, GLP1R inv ag 13µM (no result: GLP-1R agonist)
CC(=O)/C=C/n1c(=S)oc2ccccc21	HEK293 tox 11.2µM, GLP1R inv ag inconclusive
Cc1cccc(-n2ncc3c(NC(C)C)ncnc32)c1	GLP1R inv ag inconclusive
